According to PubChem BioAssay:
Where “and” joins values, the source holds several entries; their conditions need not be identical. Equal entries are not always repeated. Some compounds were tested as several samples or in several runs, with calls that do not always agree. Calls of active or inactive are those of the source. Rule as the data show it: active = inhibition above about 80%; inactive = the rest.

experiment: MDA-MB-436 breast carcinoma cell growth inhibition, synergistic combos for chromothripsis tumors, BGB or cisplatin combos (AID 1671458); conditions: MDA-MB-436 breast carcinoma growth inhibition, drug combinations; measured here: cisplatin combination; at 0.5 µM; stronger effect = higher value;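 also: cells exposed for 96 hours; 0% = vehicle DMSO and 100% = killing by high DMSO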

Row | Structure (SMILES) | inhibition
1 | CC(Oc1cc(-c2cnn(C3CCNCC3)c2)cnc1N)c1c(Cl)ccc(F)c1Cl (stereo unspecified) | 3.61%
2 | O=C(O)c1cc2cccc([N+](=O)[O-])c2[nH]1 | -25.6%
3 | O=c1[nH]c(=O)n(C2CC(O)C(CO)O2)cc1I (stereo unspecified) | -22.4%

same assay, conditions: MDA-MB-436 breast carcinoma growth inhibition, drug combinations; measured here: cisplatin combination; at 5 µM; stronger effect = higher value

Row | Structure (SMILES) | inhibition
4 | COc1ccccc1S(=O)(=O)Nc1ccc2c(c1)CN(C)C(=O)N2 | -10.1%
5 | Cc1cc(C#N)cc(C)c1Oc1nc(Nc2ccc(C#N)cc2)nc(N)c1Br | -39.5%
6 | Nc1ncn(C2OC(CO)C(O)C2O)c(=O)n1 (stereo unspecified) | 23.8%
7 | Cc1cc(C)c(Nc2ccnc(Nc3ccc(C#N)cc3)n2)c(C)c1 | 45.4%
8 | COc1ccc(CC(N)C(=O)NC2C(CO)OC(n3cnc4c(N(C)C)ncnc43)C2O)cc1 (stereo unspecified) | 98.3% and 97.8%
9 | O=c1ccn(C2OC(CO)C(O)C2O)c(=O)[nH]1 (stereo unspecified) | 2.73% and -39.8%
10 | CC=C1NC(=O)C2CSSCCC=CC(CC(=O)NC(C(C)C)C(=O)N2)OC(=O)C(C(C)C)NC1=O (stereo unspecified) | 84.8% and 85.1%
11 | CN(C)CC(=O)Nc1ccc2[nH]c(=O)c3ccccc3c2c1 | -17.2% and -39.2% and -6.55%
12 | CC1OC(n2cc(F)c(=O)[nH]c2=O)C(O)C1O (stereo unspecified) | 12%
13 | Nc1ccn(C2OC(CO)C(O)C2(F)F)c(=O)n1 (stereo unspecified) | 77.8% and 78.1% and 78.7%
14 | Cc1cn(C2CC(N=[N+]=[N-])C(CO)O2)c(=O)[nH]c1=O (stereo unspecified) | -32% and 1.63%
15 | CC(C=CC(=O)NO)=CC(C)C(=O)c1ccc(N(C)C)cc1 (stereo unspecified) | 81.3%
16 | NC(=S)NN=Cc1ncccc1N | 62.7%
17 | CC(C)(C#N)c1ccc(N2C(=O)OCc3cnc4ccc(-c5cnc6ccccc6c5)cc4c32)cc1 | -3.36%
18 | CC1CN(c2c(F)c(N)c3c(=O)c(C(=O)O)cn(C4CC4)c3c2F)CC(C)N1 (stereo unspecified) | -5.2%
19 | CCCCN(Cc1ccc(C(=O)NO)cc1)C(=O)Nc1ccccc1 | 26% and 22.1%
20 | O=c1[nH]cnc2c1ncn2C1OC(CO)C(O)C1O (stereo unspecified) | -15.5% and -7.72%
21 | Cc1cc(C=CC#N)cc(C)c1Nc1ccnc(Nc2ccc(C#N)cc2)n1 | -32.4%
22 | CC(Oc1cc(-c2cnn(C3CCNCC3)c2)cnc1N)c1c(Cl)ccc(F)c1Cl (stereo unspecified) | 29.4%
23 | O=C(O)c1cc2cccc([N+](=O)[O-])c2[nH]1 | -40.6%
24 | O=c1[nH]c(=O)n(C2CC(O)C(CO)O2)cc1I (stereo unspecified) | -10.7%

experiment: UWB1.289_BRCA1 ovarian cancer growth, cell-based, BGB or cisplatin combinations (AID 1671459); conditions: UWB1.289 BRCA1 ovarian carcinoma, drug combinations, BGB combination, concentration series, at 5 µM, stronger effect = higher value

Row | Structure (SMILES) | inhibition
25 | COc1ccccc1S(=O)(=O)Nc1ccc2c(c1)CN(C)C(=O)N2 | 37.7%
26 | Cc1cc(C#N)cc(C)c1Oc1nc(Nc2ccc(C#N)cc2)nc(N)c1Br | 11.2%
27 | Nc1ncn(C2OC(CO)C(O)C2O)c(=O)n1 (stereo unspecified) | 63.4%
28 | Cc1cc(C)c(Nc2ccnc(Nc3ccc(C#N)cc3)n2)c(C)c1 | 69.3%
29 | COc1ccc(CC(N)C(=O)NC2C(CO)OC(n3cnc4c(N(C)C)ncnc43)C2O)cc1 (stereo unspecified) | 117% and 113%
30 | O=c1ccn(C2OC(CO)C(O)C2O)c(=O)[nH]1 (stereo unspecified) | 8.48% and -29.5%
31 | CC=C1NC(=O)C2CSSCCC=CC(CC(=O)NC(C(C)C)C(=O)N2)OC(=O)C(C(C)C)NC1=O (stereo unspecified) | 118% and 126%
32 | CN(C)CC(=O)Nc1ccc2[nH]c(=O)c3ccccc3c2c1 | -7.67% and -9.61% and 17%
33 | CC1OC(n2cc(F)c(=O)[nH]c2=O)C(O)C1O (stereo unspecified) | -3.82%
34 | Nc1ccn(C2OC(CO)C(O)C2(F)F)c(=O)n1 (stereo unspecified) | 71.1% and 55.2% and 80.4%
35 | Cc1cn(C2CC(N=[N+]=[N-])C(CO)O2)c(=O)[nH]c1=O (stereo unspecified) | -27.1% and 1.57%
36 | CC(C=CC(=O)NO)=CC(C)C(=O)c1ccc(N(C)C)cc1 (stereo unspecified) | 116%
37 | NC(=S)NN=Cc1ncccc1N | 56.4%
38 | CC(C)(C#N)c1ccc(N2C(=O)OCc3cnc4ccc(-c5cnc6ccccc6c5)cc4c32)cc1 | 53.9%
39 | CC1CN(c2c(F)c(N)c3c(=O)c(C(=O)O)cn(C4CC4)c3c2F)CC(C)N1 (stereo unspecified) | 10.9%
40 | CCCCN(Cc1ccc(C(=O)NO)cc1)C(=O)Nc1ccccc1 | 53.9% and 55%
41 | O=c1[nH]cnc2c1ncn2C1OC(CO)C(O)C1O (stereo unspecified) | -23.4% and 11.7%
42 | Cc1cc(C=CC#N)cc(C)c1Nc1ccnc(Nc2ccc(C#N)cc2)n1 | 96.3%
43 | CC(Oc1cc(-c2cnn(C3CCNCC3)c2)cnc1N)c1c(Cl)ccc(F)c1Cl (stereo unspecified) | 53.7%
44 | O=C(O)c1cc2cccc([N+](=O)[O-])c2[nH]1 | -18.8%
45 | O=c1[nH]c(=O)n(C2CC(O)C(CO)O2)cc1I (stereo unspecified) | 0.385%

same assay, conditions: UWB1.289 BRCA1 ovarian carcinoma, drug combinations, at 0.5 µM, stronger effect = higher value

Row | Structure (SMILES) | inhibition
46 | COc1ccccc1S(=O)(=O)Nc1ccc2c(c1)CN(C)C(=O)N2 | -12% (inactive)
47 | Cc1cc(C#N)cc(C)c1Oc1nc(Nc2ccc(C#N)cc2)nc(N)c1Br | 1.32% (inactive)
48 | Nc1ncn(C2OC(CO)C(O)C2O)c(=O)n1 (stereo unspecified) | 20.7% (inactive)
49 | Cc1cc(C)c(Nc2ccnc(Nc3ccc(C#N)cc3)n2)c(C)c1 | -2.68% (inactive)
50 | COc1ccc(CC(N)C(=O)NC2C(CO)OC(n3cnc4c(N(C)C)ncnc43)C2O)cc1 (stereo unspecified) | 59% (inactive) and 95.4% (active)
51 | O=c1ccn(C2OC(CO)C(O)C2O)c(=O)[nH]1 (stereo unspecified) | 10.7% (inactive) and -14.6% (inactive)
52 | CC=C1NC(=O)C2CSSCCC=CC(CC(=O)NC(C(C)C)C(=O)N2)OC(=O)C(C(C)C)NC1=O (stereo unspecified) | 106% (active) and 109% (active)
53 | CN(C)CC(=O)Nc1ccc2[nH]c(=O)c3ccccc3c2c1 | 1.59% (inactive) and -0.05% (inactive) and -1.7% (inactive)
54 | CC1OC(n2cc(F)c(=O)[nH]c2=O)C(O)C1O (stereo unspecified) | -19.6% (inactive)
55 | Nc1ccn(C2OC(CO)C(O)C2(F)F)c(=O)n1 (stereo unspecified) | 43.5% (inactive) and 49.4% (inactive) and 43.9% (inactive)
56 | Cc1cn(C2CC(N=[N+]=[N-])C(CO)O2)c(=O)[nH]c1=O (stereo unspecified) | -15.8% (inactive) and 1.59% (inactive)
57 | CC(C=CC(=O)NO)=CC(C)C(=O)c1ccc(N(C)C)cc1 (stereo unspecified) | 68.2% (inactive)
58 | NC(=S)NN=Cc1ncccc1N | 0.83% (inactive)
59 | CC(C)(C#N)c1ccc(N2C(=O)OCc3cnc4ccc(-c5cnc6ccccc6c5)cc4c32)cc1 | 6.07% (inactive)
60 | CC1CN(c2c(F)c(N)c3c(=O)c(C(=O)O)cn(C4CC4)c3c2F)CC(C)N1 (stereo unspecified) | 7.45% (inactive)
61 | CCCCN(Cc1ccc(C(=O)NO)cc1)C(=O)Nc1ccccc1 | 11.3% (inactive) and 5.83% (inactive)
62 | O=c1[nH]cnc2c1ncn2C1OC(CO)C(O)C1O (stereo unspecified) | -19.3% (inactive) and -1.78% (inactive)
63 | Cc1cc(C=CC#N)cc(C)c1Nc1ccnc(Nc2ccc(C#N)cc2)n1 | 0.87% (inactive)
64 | CC(Oc1cc(-c2cnn(C3CCNCC3)c2)cnc1N)c1c(Cl)ccc(F)c1Cl (stereo unspecified) | 8.71% (inactive)
65 | O=C(O)c1cc2cccc([N+](=O)[O-])c2[nH]1 | -21.8% (inactive)
66 | O=c1[nH]c(=O)n(C2CC(O)C(CO)O2)cc1I (stereo unspecified) | -5.4% (inactive)
